We go through 11 compounds from ChEMBL document CHEMBL3988442, “University of Dundee, Small-Polar-MMV Screening Library” (2021).

Common to all, as to parameters: scale not given: direction of the effect not stated beside the values
In experiment [1] the target is Protein translocase subunit SecA (Escherichia coli (strain K12)) (UniProt P10408). The experiment is described as follows: Assay to Identify E. coli SecA ATPase Inhibitors. In kind it is functional. The note with it: 30 µM.
For experiment [2], the target named is T1, Ubiquitin-activating enzyme e1, putative (Leishmania donovani (strain BPK282A1)) (UniProt E9BSI1).
T1 sequence (whole entry): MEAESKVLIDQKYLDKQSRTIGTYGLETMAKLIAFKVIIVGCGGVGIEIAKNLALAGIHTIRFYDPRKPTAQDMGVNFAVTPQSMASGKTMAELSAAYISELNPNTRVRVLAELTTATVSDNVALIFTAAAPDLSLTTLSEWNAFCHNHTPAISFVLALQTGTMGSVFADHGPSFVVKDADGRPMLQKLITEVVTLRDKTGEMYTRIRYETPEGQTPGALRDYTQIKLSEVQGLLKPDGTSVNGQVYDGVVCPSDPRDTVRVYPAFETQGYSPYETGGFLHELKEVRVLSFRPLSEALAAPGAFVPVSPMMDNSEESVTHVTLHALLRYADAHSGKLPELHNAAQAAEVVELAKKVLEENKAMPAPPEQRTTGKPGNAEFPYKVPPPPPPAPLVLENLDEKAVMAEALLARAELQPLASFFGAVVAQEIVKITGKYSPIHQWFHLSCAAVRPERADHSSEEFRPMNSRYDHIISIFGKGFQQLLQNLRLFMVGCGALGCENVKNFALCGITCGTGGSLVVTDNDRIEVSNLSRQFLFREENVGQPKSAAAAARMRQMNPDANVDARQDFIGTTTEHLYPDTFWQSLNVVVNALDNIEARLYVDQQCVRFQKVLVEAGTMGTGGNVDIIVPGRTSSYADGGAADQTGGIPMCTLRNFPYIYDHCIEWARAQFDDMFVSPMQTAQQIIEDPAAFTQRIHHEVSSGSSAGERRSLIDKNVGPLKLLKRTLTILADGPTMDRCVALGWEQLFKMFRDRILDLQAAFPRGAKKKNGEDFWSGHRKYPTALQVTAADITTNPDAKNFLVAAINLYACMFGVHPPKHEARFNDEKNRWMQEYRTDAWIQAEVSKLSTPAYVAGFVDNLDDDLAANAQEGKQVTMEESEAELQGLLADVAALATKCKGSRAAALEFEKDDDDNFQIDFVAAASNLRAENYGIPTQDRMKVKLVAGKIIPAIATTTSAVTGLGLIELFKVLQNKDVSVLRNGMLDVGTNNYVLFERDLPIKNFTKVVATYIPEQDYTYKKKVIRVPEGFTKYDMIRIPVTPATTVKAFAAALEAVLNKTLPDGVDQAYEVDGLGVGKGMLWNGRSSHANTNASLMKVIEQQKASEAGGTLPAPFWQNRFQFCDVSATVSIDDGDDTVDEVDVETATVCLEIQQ
Briefly: Leishmania donovani Ubiquitin Activating Enzyme (LdE1). The class given is functional. As to conditions: 30 µM.

The target in experiment [3] is AMP-activated protein kinase, AMPK (Homo sapiens) (UniProt P54646+O43741+P54619+Q9UGJ0+Q9Y478+Q13131+Q9UGI9). The experiment is described as follows: AMP-dependent Kinase enzyme assay. An in vitro enzyme assay that detects ADP turnover that is directly proportional to AMPK activity. This uses naive AMPK that is activated during the assay with MK-8722. In kind it is functional. As to conditions: 30 µM.

The target of experiment [4] is Sialic acid-binding Ig-like lectin 9 (Homo sapiens) (UniProt Q9Y336). Briefly: Hs-Siglec9 ALPHAscreen SOP 20170721. The note with it: 10 µM.
Sequence of Sialic acid-binding Ig-like lectin 9 (Homo sapiens) (Q9Y336 whole entry): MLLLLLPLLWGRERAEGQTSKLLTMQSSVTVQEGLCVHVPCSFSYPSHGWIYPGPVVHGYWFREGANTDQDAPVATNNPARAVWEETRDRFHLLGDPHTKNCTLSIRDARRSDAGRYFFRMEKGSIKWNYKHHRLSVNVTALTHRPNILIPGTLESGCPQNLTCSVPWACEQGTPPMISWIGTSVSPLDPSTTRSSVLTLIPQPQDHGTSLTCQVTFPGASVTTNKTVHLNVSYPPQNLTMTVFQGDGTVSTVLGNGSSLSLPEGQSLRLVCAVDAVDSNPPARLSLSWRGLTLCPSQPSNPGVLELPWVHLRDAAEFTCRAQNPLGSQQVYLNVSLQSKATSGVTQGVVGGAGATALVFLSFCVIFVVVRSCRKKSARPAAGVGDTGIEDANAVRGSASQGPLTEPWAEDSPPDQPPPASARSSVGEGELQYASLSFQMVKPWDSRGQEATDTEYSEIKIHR
In the next experiment the test system is Trypanosoma cruzi. Briefly: Trypanosoma cruzi phosphomannomutase and mannose-1-phosphate guanylyltransferase assay. In kind it is functional. As to conditions: 10 µM.
The target in experiment [5] is T2, Arginase-2, mitochondrial (Homo sapiens) (UniProt P78540).
T2 sequence (whole entry): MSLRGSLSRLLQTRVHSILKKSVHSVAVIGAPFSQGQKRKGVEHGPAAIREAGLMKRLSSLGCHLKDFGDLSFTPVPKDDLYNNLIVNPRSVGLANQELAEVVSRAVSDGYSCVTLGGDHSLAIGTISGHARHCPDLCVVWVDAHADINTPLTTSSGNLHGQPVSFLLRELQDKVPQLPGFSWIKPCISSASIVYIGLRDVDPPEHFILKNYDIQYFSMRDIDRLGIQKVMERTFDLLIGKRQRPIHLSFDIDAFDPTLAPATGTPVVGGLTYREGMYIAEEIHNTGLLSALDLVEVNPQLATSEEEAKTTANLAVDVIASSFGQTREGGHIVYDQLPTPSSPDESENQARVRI
Briefly: in vitro enzyme assay to detect the production of urea directly proportional to the activity of Arginase II. Note: in the data most compounds retested in dose-response had high values. As to conditions: 33.3 µM. In kind it is functional.

The target in experiment [6] is T3, Proteasome subunit beta (Trypanosoma cruzi) (UniProt O96673).
T3 sequence (whole entry): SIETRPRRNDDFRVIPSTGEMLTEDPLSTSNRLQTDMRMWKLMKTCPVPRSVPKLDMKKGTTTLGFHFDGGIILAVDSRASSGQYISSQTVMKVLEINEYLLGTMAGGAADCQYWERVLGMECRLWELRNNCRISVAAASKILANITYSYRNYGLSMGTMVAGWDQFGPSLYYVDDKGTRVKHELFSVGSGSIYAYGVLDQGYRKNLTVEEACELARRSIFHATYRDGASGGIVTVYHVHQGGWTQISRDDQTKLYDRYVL
Briefly: Trypanosoma cruzi proteasome chymotrypsin-like activity (TcProtChymo) assay. Note: in the data most compounds retested in dose-response had high values. The class given is functional. The note with it: 9.37 µM.

Another experiment is filed under the species Homo sapiens. Briefly: To identify inhibition of the IFN signalling (Jak-Stat) pathway via expression of an eGFP reporter gene under the control of an IFN-stimulated response element (ISRE) containing MxA promoter. In kind it is functional. As to conditions: 30 µM.
Experiment [7] has as its target T4, Tyrosyl-tRNA synthetase, putative (Trypanosoma cruzi (strain CL Brener)) (UniProt Q4DSP6).
T4 sequence (whole entry): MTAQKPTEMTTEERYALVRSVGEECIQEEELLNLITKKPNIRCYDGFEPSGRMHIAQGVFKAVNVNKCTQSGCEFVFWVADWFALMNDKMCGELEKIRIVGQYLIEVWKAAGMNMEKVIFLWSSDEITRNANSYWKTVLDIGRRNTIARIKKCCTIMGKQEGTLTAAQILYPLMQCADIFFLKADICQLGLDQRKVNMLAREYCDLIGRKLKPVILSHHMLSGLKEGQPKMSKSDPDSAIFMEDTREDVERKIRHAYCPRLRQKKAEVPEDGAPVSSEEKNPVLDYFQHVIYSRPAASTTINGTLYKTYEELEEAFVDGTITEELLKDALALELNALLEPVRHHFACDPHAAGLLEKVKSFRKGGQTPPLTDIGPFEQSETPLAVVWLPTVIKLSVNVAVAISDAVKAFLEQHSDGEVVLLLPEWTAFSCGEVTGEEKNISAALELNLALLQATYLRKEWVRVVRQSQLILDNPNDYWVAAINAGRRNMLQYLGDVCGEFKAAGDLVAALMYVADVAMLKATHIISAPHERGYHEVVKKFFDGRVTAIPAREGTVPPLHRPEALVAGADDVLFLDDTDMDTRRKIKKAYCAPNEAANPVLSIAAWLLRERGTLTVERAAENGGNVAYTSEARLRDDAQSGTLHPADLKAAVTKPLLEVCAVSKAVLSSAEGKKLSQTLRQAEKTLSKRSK
The experiment is described as follows: Trypanosoma cruzi tyrosyl tRNA synthetase (TcYRS) _High Tyrosine SOP. Note: in the data most compounds retested in dose-response had high values. As to conditions: 30 µM. The class given is functional.

The target in experiment [8] is T4, Tyrosyl-tRNA synthetase, putative (Trypanosoma cruzi (strain CL Brener)). Briefly: Trypanosoma cruzi tyrosyl tRNA synthetase (TcYRS) SOP. In kind it is functional. The note with it: 30 µM.
Experiment [9] has as its target Chromo domain-containing protein 1 (Saccharomyces cerevisiae (strain ATCC 204508 / S288c) (Baker's yeast)) (UniProt P32657). The experiment is described as follows: ScCHD-1 Enzyme Inhibition Assay. Note: in the data most compounds retested in dose-response had high values. In kind it is functional. As to conditions: 30 µM.

For some of these results: Potency and affinity values are given separately.

Sequence of Protein translocase subunit SecA (Escherichia coli (strain K12)) (P10408 whole entry): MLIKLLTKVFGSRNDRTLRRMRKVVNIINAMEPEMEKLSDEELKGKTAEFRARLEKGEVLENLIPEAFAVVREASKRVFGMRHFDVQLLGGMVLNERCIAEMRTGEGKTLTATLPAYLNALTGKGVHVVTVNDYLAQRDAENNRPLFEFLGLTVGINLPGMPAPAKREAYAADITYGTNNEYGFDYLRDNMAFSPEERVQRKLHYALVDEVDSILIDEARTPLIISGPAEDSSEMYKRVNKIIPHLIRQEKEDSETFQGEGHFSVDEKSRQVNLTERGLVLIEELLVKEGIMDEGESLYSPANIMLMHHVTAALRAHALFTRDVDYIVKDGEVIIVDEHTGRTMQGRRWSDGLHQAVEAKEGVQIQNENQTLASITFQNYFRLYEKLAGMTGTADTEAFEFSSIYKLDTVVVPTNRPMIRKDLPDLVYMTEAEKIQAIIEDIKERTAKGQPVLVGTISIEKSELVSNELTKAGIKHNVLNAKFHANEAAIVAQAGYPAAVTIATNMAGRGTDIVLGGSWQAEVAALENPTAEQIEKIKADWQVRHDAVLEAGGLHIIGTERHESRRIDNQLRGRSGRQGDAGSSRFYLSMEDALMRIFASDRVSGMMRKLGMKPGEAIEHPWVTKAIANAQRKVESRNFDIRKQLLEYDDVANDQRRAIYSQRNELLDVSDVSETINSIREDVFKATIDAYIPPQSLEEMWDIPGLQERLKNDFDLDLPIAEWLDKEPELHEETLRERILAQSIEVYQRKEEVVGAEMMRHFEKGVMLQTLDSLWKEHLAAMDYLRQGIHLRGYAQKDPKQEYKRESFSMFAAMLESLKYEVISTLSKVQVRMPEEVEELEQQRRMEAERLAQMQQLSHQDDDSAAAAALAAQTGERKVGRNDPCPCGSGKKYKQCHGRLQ
Sequence of Chromo domain-containing protein 1 (Saccharomyces cerevisiae (strain ATCC 204508 / S288c) (Baker's yeast)) (P32657 whole entry, the tested form may be a part): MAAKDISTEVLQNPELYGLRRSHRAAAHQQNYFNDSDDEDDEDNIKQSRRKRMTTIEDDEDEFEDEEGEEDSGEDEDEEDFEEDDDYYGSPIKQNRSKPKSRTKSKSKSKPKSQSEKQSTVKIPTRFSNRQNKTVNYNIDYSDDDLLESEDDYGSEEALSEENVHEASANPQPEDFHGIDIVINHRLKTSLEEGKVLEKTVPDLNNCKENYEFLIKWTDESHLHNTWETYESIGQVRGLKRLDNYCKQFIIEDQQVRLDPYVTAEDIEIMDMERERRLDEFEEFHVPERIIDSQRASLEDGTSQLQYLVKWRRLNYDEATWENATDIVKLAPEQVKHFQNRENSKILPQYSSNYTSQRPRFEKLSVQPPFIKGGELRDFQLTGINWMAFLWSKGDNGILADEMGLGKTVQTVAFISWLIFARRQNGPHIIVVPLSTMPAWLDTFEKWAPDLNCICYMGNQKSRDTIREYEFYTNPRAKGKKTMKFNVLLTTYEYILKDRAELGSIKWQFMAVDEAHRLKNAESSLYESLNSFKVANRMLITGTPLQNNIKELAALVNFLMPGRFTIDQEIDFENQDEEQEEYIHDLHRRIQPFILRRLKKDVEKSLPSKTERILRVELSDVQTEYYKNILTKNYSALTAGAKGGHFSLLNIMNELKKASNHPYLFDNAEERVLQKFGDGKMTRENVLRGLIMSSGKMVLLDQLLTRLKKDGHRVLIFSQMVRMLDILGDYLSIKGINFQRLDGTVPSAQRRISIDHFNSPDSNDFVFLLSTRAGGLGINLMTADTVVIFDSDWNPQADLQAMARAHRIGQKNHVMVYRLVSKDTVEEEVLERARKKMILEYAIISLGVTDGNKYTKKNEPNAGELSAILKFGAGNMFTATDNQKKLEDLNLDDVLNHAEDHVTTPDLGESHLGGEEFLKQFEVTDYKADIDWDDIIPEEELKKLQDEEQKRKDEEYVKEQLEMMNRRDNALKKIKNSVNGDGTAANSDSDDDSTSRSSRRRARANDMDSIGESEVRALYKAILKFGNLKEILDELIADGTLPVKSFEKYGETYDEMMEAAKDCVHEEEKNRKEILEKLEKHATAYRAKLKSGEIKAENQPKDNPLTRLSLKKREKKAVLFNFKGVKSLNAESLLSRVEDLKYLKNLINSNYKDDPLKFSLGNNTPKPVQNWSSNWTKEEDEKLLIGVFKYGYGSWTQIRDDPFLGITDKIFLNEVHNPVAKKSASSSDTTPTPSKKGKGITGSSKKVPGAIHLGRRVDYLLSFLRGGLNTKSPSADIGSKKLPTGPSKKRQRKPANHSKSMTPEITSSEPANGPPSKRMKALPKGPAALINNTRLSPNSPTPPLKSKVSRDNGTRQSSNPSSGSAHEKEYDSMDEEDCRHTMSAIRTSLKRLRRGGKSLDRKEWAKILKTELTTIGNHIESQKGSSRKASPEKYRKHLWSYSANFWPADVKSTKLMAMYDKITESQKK

As to `COc1ccc(-c2nnc(SCC(=O)NCC(C)C)[nH]2)c(OC)c1`, the Percent Effect in experiment [1] was -5.51%; in experiment [2] it was 18.4%; in experiment [3] it was 1.07%; in [4], -1.8%; in the experiment on Trypanosoma cruzi, 4.97%; in [5], 4.73%. For the same compound, the Percent Effect in [6] is 15.8%; in the experiment filed under Homo sapiens it was 12.1%; in experiment [7] it was 3.19%; in experiment [8], 18.2%; in experiment [9], -1.07%.
Consider `Cc1ccc(S(=O)(=O)N2CSCC2C(=O)N(C)C2CC2)cc1Cl` (stereo unspecified), for which the Percent Effect in [1] is -5.45%; in [2] it was 5.41%; in [3], -2.19%; in experiment [4], 10.8%; with Trypanosoma cruzi it was 6.16%; in experiment [5], 1.74%. Besides, the Percent Effect in experiment [6] was 7.47%; in the experiment filed under Homo sapiens it was 5.7%; in [7], 0%; in experiment [8], 3.7%; in [9], -5.33%.
For `O=C(CN1C=Nc2ccccc2S1(=O)=O)NCCc1cccs1`, the Percent Effect in experiment [1] was -6.39%; in [2], 13.2%; in experiment [3], -6.07%; in [4], 5.67%; in the experiment on Trypanosoma cruzi, 3.08%; in experiment [5] it was 5.04%. Also, the Percent Effect in experiment [6] was 9.56%; in the experiment filed under Homo sapiens, 5.08%; in experiment [7], 8.37%; in experiment [8], 25.9%; in experiment [9] it was -10.2%.
As to `Cc1ccc(C)c(OCCN2CCC(N3CCNC3=O)CC2)c1`, the Percent Effect in [1] is -3.83%; in experiment [2], 10.8%; in [3], -16.9%; in experiment [4], 6.39%; in the experiment with Trypanosoma cruzi, -2.69%; in experiment [5], 2.03%. In addition, the Percent Effect in experiment [6] was 1.62%; in the experiment filed under Homo sapiens, 6.79%; in experiment [7], 4.95%; in [8], 13.4%; in experiment [9], -0.537%.
Take `CCc1nc(CN2CCCN(C(=O)c3cnc[nH]3)CC2)cs1`: the Percent Effect in experiment [1] is -0.253%; in [2] it was -2.7%; in experiment [3] it was 2.03%; in [4], 4.57%; in the experiment on Trypanosoma cruzi, 2.14%; in experiment [5], -1.66%. In addition, the Percent Effect in experiment [6] came out at 12.9%; in the experiment listed under Homo sapiens, 2.83%; in experiment [7], 3.96%; in [8], 1.22%; in [9], 4.62%.
Turning to `Cc1ccccc1NS(=O)(=O)c1cc2c(c(C(=O)O)c1)OCCO2`, the Percent Effect is -8.46% in experiment [1]; 7.89% in [2]; 0.578% in experiment [3]; -1.17% in experiment [4]; -7.19% in the experiment on Trypanosoma cruzi; -6.47% in experiment [5]. For the same compound, the Percent Effect in [6] came to 5.67%; in the experiment listed under Homo sapiens it was 2.34%; in [7], 2.46%; in experiment [8], 1.24%; in [9], 3.8%.
Turning to `CN(C)c1cc(CNC(=O)c2cn(-c3ccc(F)cc3)nn2)ccn1`, the Percent Effect was -5.01% in [1]; 10.4% in experiment [2]; 1.52% in experiment [3]; 2.16% in experiment [4]; 0.686% in the experiment on Trypanosoma cruzi; 3.58% in [5]. For the same compound, the Percent Effect is 14.2% in [6]; 11.3% in the experiment listed under Homo sapiens; 7.62% in experiment [7]; 21.2% in [8]; -6.24% in experiment [9].
On to `Cn1cc(CCC(=O)N2CCN(Cc3ccncc3)CC2)cn1`, for which the Percent Effect in experiment [1] is -7.43%; in experiment [2], 15.6%; in [3], 3.53%; in experiment [4] it was -6.41%; in the experiment on Trypanosoma cruzi, -4.87%; in [5], -1.42%. Moreover, the Percent Effect is 4.22% in experiment [6]; 2.24% in the experiment listed under Homo sapiens; 6.8% in experiment [7]; 14.6% in experiment [8]; -5.86% in experiment [9].
Regarding `Cc1ccc2c(ccn2CC(=O)NC[C@@H]2CCCN3CCCC[C@H]23)c1`, the Percent Effect is -5.2% in experiment [1]; 28% in experiment [2]; -5.58% in experiment [3]; 4.06% in experiment [4]; 5.5% in the experiment on Trypanosoma cruzi; -6.16% in experiment [5]. The Percent Effect in experiment [6] is 16.3%; in the experiment listed under Homo sapiens, -4.16%; in experiment [7] it was 4.23%; in [8], 12.8%; in experiment [9], -11.5%.
As to `CCOc1ccc(CC(=O)N2CCN(c3nccn3C)CC2)cc1`, the Percent Effect is -0.699% in experiment [1]; 13% in experiment [2]; 1.57% in experiment [3]; 3.44% in experiment [4]; -5.62% with Trypanosoma cruzi; -7.1% in experiment [5]. Further, the Percent Effect in experiment [6] was 18.6%; in the experiment listed under Homo sapiens, 9.26%; in experiment [7] it was 4.23%; in experiment [8] it was 14.1%; in [9] it was -6.41%.
For `Cc1cc(F)ccc1S(=O)(=O)NCc1cccc(C(=O)N2CCCC2)c1`, the Percent Effect in experiment [1] is -5.18%; in [2], 15.6%; in experiment [3] it was 2.25%; in experiment [4], 0.935%; in the experiment on Trypanosoma cruzi, 2.64%; in [5] it was -12%. Also, the Percent Effect is 2.34% in [6]; 26.5% in the experiment listed under Homo sapiens; 6.67% in [7]; 9.41% in experiment [8]; -12.9% in experiment [9].
